HT1080 IDH1KD tx = toxicity to HT-1080 IDH1 knockdown cells (counter line) | HT-1080 IDH1 knockdown viability, ATP luminescence, 48 h | Potency, µM (titrated, usually from 46.1 µM), actives largely listed as cytotoxic | hit rate 2% among 360,000
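HT-1080-IDH1KD cells (IDH1 knocked down), 750/well in RPMI with 5% FBS, treated with compound 48 h at 37 degrees C. Viability by CellTiter-Glo luminescence, normalised to DMSO and no-cell wells; concentration-response curves classed.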
DT40 TDP1 no CPT = qHTS for Inhibitors of human tyrosyl-DNA phosphodiesterase 1 (TDP1): qHTS in cells in absence of CPT; AID 686978, 2013; hit rate 15% among 420,000; Potency, µM (highest dose often 46.2 µM), hits mostly inhibitors; DT40 Tdp1-/- hTDP1 cells, no CPT, ATP luminescence, 48 h; note: nearly all actives have a fitted effect of over 55% in size
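Camptothecin absent (DMSO only). Human TDP1-complemented DT40 knockout cells, 400 cells/well, 37 °C for minimum 48 hr; ATP measured via CellTiter-Glo, 30 min dark incubation, luminescence.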
IL1B secr inh = inflammasome signaling inhibition, IL-1 beta readout | activity change, % at 57.5 µM | hit rate 4.7% among 360,000 | AID 743279 | THP-1 LPS/ATP IL-1B secretion, AlphaLISA, 16 h; stronger effect = lower value; in the data active = activity change below about -50%; inconclusive = mostly about -30% to -49%
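THP-1 cells pretreated 1 hr with compounds (up to 57.5 uM final), then stimulated with LPS (250 ng/mL final) plus ATP (1.25 mM final); secreted IL-1B measured by AlphaLISA after 16 hr, decreased signal indicating inhibition.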
ALOX12 inh = ALOX12 (human) lipoxygenase inhibition; P18054; purified 12hLO, xylenol orange hydroperoxide absorbance; Potency, µM (titrated, usually from 108 µM), actives largely listed as inhibitors; hit rate 1.1% among 580,000; AID 1671190
Target sequence (P18054 whole entry, looked up): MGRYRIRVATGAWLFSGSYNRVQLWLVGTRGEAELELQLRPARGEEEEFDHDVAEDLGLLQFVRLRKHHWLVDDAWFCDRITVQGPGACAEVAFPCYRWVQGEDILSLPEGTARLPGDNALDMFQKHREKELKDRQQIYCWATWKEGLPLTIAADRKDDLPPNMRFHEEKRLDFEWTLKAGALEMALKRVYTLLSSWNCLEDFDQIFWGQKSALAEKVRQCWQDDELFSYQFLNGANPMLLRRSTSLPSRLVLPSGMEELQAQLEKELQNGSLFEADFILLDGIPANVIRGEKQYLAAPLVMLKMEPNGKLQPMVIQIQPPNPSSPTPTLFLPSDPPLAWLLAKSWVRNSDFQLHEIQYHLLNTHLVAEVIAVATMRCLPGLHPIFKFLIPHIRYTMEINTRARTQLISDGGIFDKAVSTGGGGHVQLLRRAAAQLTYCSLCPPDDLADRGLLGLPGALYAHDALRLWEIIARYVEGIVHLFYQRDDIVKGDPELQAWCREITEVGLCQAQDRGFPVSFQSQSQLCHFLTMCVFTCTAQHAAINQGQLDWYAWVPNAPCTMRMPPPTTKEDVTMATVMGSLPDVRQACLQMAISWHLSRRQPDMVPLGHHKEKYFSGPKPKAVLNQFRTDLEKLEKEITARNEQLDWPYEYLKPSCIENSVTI
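Purified human 12hLO (150 nM final) in 25 mM Hepes, 0.01% Triton X-100, pH 7.0 was preincubated 15 min at room temperature with compound. Then 40 uM arachidonic acid was added, 30 min. Hydroperoxide was read by Fe-XO absorbance ratio 573/405 nm.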
HT1080NT lethal = kills 2HG-producing HT-1080-NT fibrosarcoma cells. HT-1080-NT fibrosarcoma viability, CellTiter-Glo ATP luminescence, 48 h. Potency, µM (series often up to 46.1 µM), hits mostly cytotoxic. hit rate 1.6% among 360,000. AID 686970;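 note: NT is the 2HG producing partner of a matched IDH1 knockdown line; nearly all actives have a fitted effect of over 55% in size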
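HT-1080-NT fibrosarcoma cells (2HG-overproducing), 750 cells/well in RPMI with 5% FBS, dosed after 2 h and incubated 48 h at 37C. CellTiter-Glo luminescence normalized to DMSO and no-cell wells; concentration-response curves fitted and classed.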
TDP1 cell CPT = DT40-hTDP1 cell growth loss with CPT; Potency, µM (highest dose often 46.2 µM), usual class: inhibitors; hit rate 12% among 420,000; chicken DT40 Tdp1-/-;hTDP1 cells + 20 nM CPT, ATP luminescence, 48 h; note: nearly all actives have a fitted effect of over 55% in size
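Chicken DT40 Tdp1-/- cells complemented with human TDP1, 400 cells/well, exposed to compounds plus 20 nM camptothecin for at least 48 h at 37 C; viability read as ATP content by CellTiter-Glo luminescence.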
Hits are given with their value; . = inactive; ? = inconclusive; / = no result given; [ ] = dose if it differs, or a comment. The entries come from a sample that favours hits as a whole. Unless noted, calls come from the whole dose curve; as a rule, active = well fitted curve in the direction sought with a large enough effect; inconclusive = small, poorly fitted or top-dose-only effect, or another doubt; inactive = no such curve, though single readings can be large; an effect the other way counts as inactive or inconclusive.

SMILES | HT1080 IDH1KD tx | DT40 TDP1 no CPT | IL1B secr inh | ALOX12 inh | HT1080NT lethal | TDP1 cell CPT
O=C(CNCc1ccccc1)Nc1ccc(Cl)cc1 | 8.2µM | ? | . | . | 8.2µM | .
Cc1nc2[nH]c(=O)n(O)c(=O)c2s1 | . | 26µM | . | . | . | ?
O=[N+]([O-])c1c(Nc2ccccn2)cc(Cl)c2nonc12 | ? | 5.17µM | -101.1 | ? | ? | 1.84µM
CCOC(=O)c1ccc(-c2ccc(/C=C(\C#N)C(=O)N3CCOCC3)o2)cc1 | / | / | / | . | / | /
COc1cnn(-c2ccccc2)c(=O)c1SCc1ccc(Cl)cc1Cl | . | 21µM | -51 | ? | . | 29µM
CCc1c(C2(O)CCCCC2)[nH]c2cc(C(F)(F)F)ccc12 | ? | 13µM | . | / | ? | ?
COc1ccc(C(=O)Nc2ccc(-c3noc([C@@H]4CCCN4CCCc4ccccc4)n3)cn2)cc1 | / | / | / | . | / | /
C=C1C(=O)O[C@@H]2C3OC3(C)CC/C=C(\C)CC[C@@H]12 (some centres not stated) | / | 11µM | / | / | / | 11µM
O=C(CSc1nc(-c2cccs2)nc2ccccc12)N1CCCCC1 | / | / | / | . | / | /
CC(=O)Nc1ccc(N=Nc2c(C)[nH]n(C(N)=S)c2=O)cc1 | . | . | . | . | . | .
S=C(NCCc1ccccc1)Nc1ccc(Cl)cc1NC(=S)NCCc1ccccc1 | / | / | / | 18µM | / | /
CCCCCC1=CCC/C1=N\NC(=O)c1ccco1 | / | / | / | . | / | /
COCCN1CCC(CN(Cc2ccc(Cl)s2)CC2CCCO2)CC1 (configuration not stated) | / | / | / | . | / | /
Cc1ccccc1OCC(=O)Nc1ccc2nc(SCC(=O)N3CCOCC3)sc2c1 | / | 5.8µM | / | . | / | ?
Brc1ccc([C@H]2C=C[C@H]3CCCN4CC[C@H]2[C@@H]3[C@]42CO2)cc1 | . | 12µM | ? | ? | . | 18µM
COc1cccc2[nH]c(C(=O)N[C@@H](C)C(=O)Nc3ccc4c(c3)OCCO4)cc12 | / | / | / | . | / | /
O=C(NC1CCCCCC1)c1cc2c(s1)-c1ccsc1CC2 | / | / | / | . | / | /
Cc1ccc(C)c(OCC(=O)Nc2ccc3c(c2)OCO3)c1C | . | 18µM | . | . | . | ?
CC1(C)C(c2ccccc2)=[N+]([O-])C(c2ccccc2Cl)N1O (configuration not stated) | / | / | / | . | / | /
CCOc1ccc(N=Nc2ccc(O)c3ncccc23)cc1 | ? | ? | . | . | ? | ?
CCC(=O)NC(c1ccco1)c1cc(Cl)c2cccnc2c1OC (configuration not stated) | / | / | / | . | / | /
O=C(CNCc1ccc(Cl)cc1)N1CCc2ccccc2C1 | . | . | . | 32µM | . | .
Cc1cccn2c(=O)c(/C=C(\C#N)C(=O)NCc3ccco3)c(N3CCCC(C)C3)nc12 (configuration not stated) | . | ? | -53 | . | . | ?
Cc1ccc(S(=O)(=O)N2CCCC(C(=O)N3CCCc4ccccc43)C2)cc1 (configuration not stated) | . | 21µM | . | ? | . | 21µM
CN(CC(=O)NC1(C#N)CCCCC1)C(c1ccccc1)c1ccc(F)cc1 (configuration not stated) | / | / | / | . | / | /
SMILES | HT1080 IDH1KD tx | DT40 TDP1 no CPT | IL1B secr inh | ALOX12 inh | HT1080NT lethal | TDP1 cell CPT
Cc1ccc(N2N=C(c3ccccc3)CCC2=O)cc1 | / | / | / | . | / | /
CCC(CC)C(=O)Nc1ccc2nc(SCC(=O)N3CCCC3)sc2c1 | / | 21µM | / | . | / | ?
O=C(c1ccccc1)c1ccc(OCC(=O)N(Cc2nc3ccccc3c(=O)[nH]2)CC2CCCO2)cc1 (configuration not stated) | / | / | / | . | / | /
CC1=NN(c2ccccc2)C(=O)/C1=C\C=C\c1ccccc1 | 3.66µM | 7.31µM | / | ? | 4.11µM | 4.61µM
COC(=O)N/N=C\c1c(C)[nH]n(-c2ccccc2)c1=O | . | . | . | . | . | .
Oc1c(C(c2ccc(Cl)cc2)N2CCCC2)cc(Cl)c2cccnc12 (configuration not stated) | ? | 5.2µM | . | ? | ? | 4.1µM
COc1ccc(CC(=O)NCc2ccc3c(c2)CCN3C(=O)c2ccc(C)cc2)cc1OC | / | 12µM | / | . | / | 13µM
Cn1c(=O)[nH]c(=O)c2c1nc(N1CCCC1)n2CCCSc1nnnn1-c1ccccc1 | . | 16µM | . | . | . | 21µM
O=C(NCc1cccc(Cl)c1)C1CCCN(c2nn3cc(-c4ccc(F)cc4)nc3s2)C1 (configuration not stated) | / | 23µM | / | . | / | ?
CCC1CCCCN1S(=O)(=O)c1ccc2c(c1)c(=O)n(CC(=O)N1CCCC1)c(=O)n2C (configuration not stated) | / | / | / | . | / | /
CC(Cl)C(=O)c1ccc2c(c1)CCN2C(=O)C1CC1 (configuration not stated) | . | ? | -63 | . | . | ?
COc1ccc(CN2CCCC3(C2)C(=NC2CCCC2)NC(=O)N3c2cccnc2)cc1 (configuration not stated) | / | / | / | .[6.33 µM] | / | /
Cc1cc(CNC(=O)Cc2ccc(-n3cnnn3)cc2)c2[nH]c(C)c(C)c2c1 | / | / | / | . | / | /
CN1CCN(c2ccc(NC(=S)NC(=O)c3cccc4ccccc34)cc2)CC1 | . | 11.6µM | -100.1 | 28.2µM | ? | 23.1µM
COc1ccc(S(=O)(=O)Nc2ccc3n(c2=O)C[C@H]2C[C@@H]3CN(C(=O)Nc3cc(OC)cc(OC)c3)C2)cc1 | / | / | / | . | / | /
COc1cccc(C(=O)Nc2ccc3nc(SCc4ccc(C)cc4)sc3c2)c1 | / | 16µM | / | . | / | 16µM
CN1CCCn2nc(C(=O)NC34CC5CC(CC(C5)C3)C4)cc2C1 | / | / | / | . | / | /
O=C(Nc1sc2c(c1C(=O)Nc1cccc(Cl)c1)CCCC2)c1cccs1 | / | ? | / | 45µM | / | ?
COCCNC(=S)N1CCc2cc(OC)c(OC)cc2C1COc1cc(C)cc(C)c1 (configuration not stated) | . | ? | ? | ? | . | 25.9µM
CCc1ccc(NC(=O)c2cc(-c3ccc[nH]3)n[nH]2)cc1 | / | / | / | 28µM | / | /
Cc1cc(C(=O)CSc2nnnn2C)c(C)n1-c1ccc2c(c1)OCCO2 | . | ? | . | ? | . | ?
CCS(=O)(=O)Nc1cccc(-c2ccc3nnc(-c4cccnc4)n3n2)c1 | . | ? | -54 | . | . | 21µM
Cc1nc(NCc2ccco2)sc1C(=O)NCC(C)C | / | / | / | . | / | /
